GBA mod: Glucocerebrosidase. purified enzyme, resorufin glucoside fluorescence (screen aimed at inhibitors), 20 min. Potency, µM. 48,000 tested, 1.1% active; in the data active means potency below about 15 µM; inconclusive means mostly about 16 µM to 33 µM;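 further: the screen sought inhibitors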
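Normal human glucocerebrosidase (0.2 nM final) was assayed with resorufin β-D-glucopyranoside (30 uM final) in 50mM citric acid/KH2PO4, 10mM sodium taurocholate, 0.01% tween-20, pH 5.9. Compounds were titrated; fluorescence (Ex 548, Em 600) read after 20 min at RT.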
Casp7 inh: qHTS Assay for Allosteric/Competitive Inhibitors of Caspase-7; 75,000 tested, 0.02% active; recombinant caspase-7, Ac-DEVD-AFC fluorescence rate; AID 889, 2007; P55210; Potency, µM (titrated, usually from 57.5 µM), for inactives: at the top dose activity change, negative = inhibition, actives largely listed as inhibitors; active means well fitted inhibition curve with a large enough effect in the main read-out, with a control signal flat, not every such curve was filed as active; inconclusive means small, poorly fitted or top-dose-only effect, or a change in a side signal; further: % of control where 0% means no effect
HEK293 cAMP cs: qHTS Assay for Agonists of the Thyroid Stimulating Hormone Receptor: Activators of Intracellular cAMP Concentrations in Parental HEK 293; parental HEK293 CNG cAMP sensor, membrane potential fluorescence; Potency, µM (titrated, usually from 57.1 µM), for the others: top-dose activation, most hits filed as activators; 73,000 tested, 2.5% active; further: % of control where 0% means no effect; nearly all actives have a fitted effect of over 55% in size
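Parental HEK 293 cells stably expressing a modified CNG channel (no TSHR) report cAMP rise as membrane depolarization. Membrane potential dye with 100 uM RO 20-1724 was loaded for 60 min at room temperature, then compound added for 30 min; fluorescence read at 590 nm.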
Caspase-1 inhib: qHTS Assay for Allosteric/Competitive Inhibitors of Caspase-1 | 75,000 tested, 0.03% active | AID 900, 2007 | Potency, µM (highest dose often 57.5 µM), without a hit: at the highest dose activity change, negative = inhibition, actives largely listed as inhibitors | Caspase-1 enzyme, Ac-WEHD-AFC fluorogenic rate;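 further: plate controls were vehicle for no effect and no substrate for full effect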
ERK AVP block: qHTS Assay for Inhibitors of the ERK Signaling Pathway using a Homogeneous Screening Assay | HEK293-V1b, vasopressin-stimulated pERK AlphaScreen | Potency, µM (titrated, usually from 57.5 µM), for the others: at the top dose activity, negative = inhibition, hits mostly inhibitors | 72,000 tested, 0.99% active | AID 995, 2007; further: on the % scale 0 is the no-effect control and ±100 the full control effect; nearly all actives have a fitted effect of over 55% in size
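Phosphorylated ERK1/2 detected via AlphaScreen bead proximity in lysates of V1b-expressing HEK293 cells given 25 nM vasopressin for 5 min after 30 min compound exposure (37 °C). AC50 from Hill equation; basal DMSO 0%, vasopressin 100%.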
TSHR agonist: qHTS Assay for Agonists of the Thyroid Stimulating Hormone Receptor. HEK293-CNG-TSHR cells (CNG channel as cAMP sensor), membrane potential dye, cAMP. Potency, µM (titrated, usually from 57.1 µM), inactives show top-dose activation, hits mostly activators. 73,000 tested, 0.48% active; active means well fitted activation curve with a large enough effect in the main read-out, with a control signal flat, not every such curve was filed as active; inconclusive means small, poorly fitted or top-dose-only effect, or a change in a side signal; inactive means no such curve, though single readings can be large or run the other way; % of control where 0% means no effect;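 further: the control signal comes from parental cells without the receptor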
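cAMP rise detected as CNG-channel membrane depolarization by fluorescent dye (emission 590 nm), 30 min after compound, following 60 min dye loading containing 100 uM RO 20-1724 at room temperature. Cells: TSHR/CNG HEK 293, with parental CNG HEK 293 as control.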
Active calls of the source: *; i = inactive; ? = inconclusive; nt = no result given; [ ] = dose if it differs, or a comment. An excerpt weighted towards active compounds, which were near 4.5% of everything screened. Unless noted, the call rests on the fitted dose curve; in most records, active means well fitted curve in the direction sought with a large enough effect; inconclusive means small, poorly fitted or top-dose-only effect, or another doubt; inactive means no such curve, though single readings can be large; an effect the other way counts as inactive or inconclusive. Potency means the concentration at half of the fitted maximal effect.

SMILES | GBA mod | Casp7 inh | HEK293 cAMP cs | Caspase-1 inhib | ERK AVP block | TSHR agonist
O=C1CC(N2CCN(c3ccccc3Cl)CC2)C(=O)N1c1ccccc1 (stereo not given) | >77 | 1% | 0% | 2% | 2% | -3%
C=C[C@@]1(C)CC(=O)[C@@]2(O)[C@@]3(C)[C@@H](O)CCC(C)(C)[C@@H]3[C@H](OC(=O)CCN(C)C)[C@H](OC(C)=O)[C@@]2(C)O1 | nt | 0% | 0.13µM* | 0% | 1µM* | ?
CC(C)c1ccccc1S(=O)c1ccccc1C(C)(C)O (stereo not given) | nt | -3%[11.5 µM] | 4%[11.4 µM] | -2%[11.5 µM] | -8%[11.5 µM] | 2%[11.4 µM]
c1csc(CNc2ncncc2-c2ccc3c(c2)OCO3)c1 | nt | -1% | ? | 1% | 6.3µM* | ?
Cc1nc2ncnn2c(N2CCN(C(c3ccccc3)c3ccccc3)CC2)c1C | >77 | nt | 32µM* | -6% | 25µM* | ?
COc1ccc(C(=O)Nc2cc(C)on2)cc1 | nt | -1% | 2%[11.4 µM] | -2% | -7% | 0%[11.4 µM]
O=C(NCC1CC1)[C@@H]1C[C@H]1[C@@H](NP(=O)(c1ccccc1)c1ccccc1)c1ccccc1 | nt | -1% | 13µM* | 0% | -7% | ?
COc1ccccc1CN1CC2(CCN(C(=O)c3cnccn3)CC2)C1 | nt | 0% | -4% | -3% | -6% | -3%
Cn1cccc1C(=O)N1CCC2(CC1)CCN(c1ncccn1)CC2 | nt | 0% | -4% | -2% | ? | -1%
COC(=O)c1ccccc1NC(=O)c1cnn2c(C(F)F)cc(C3CC3)nc12 | ? | -9% | 16µM* | -8% | 3% | ?
CCCCn1c(CN(C)Cc2ccccc2)nc2c1c(=O)n(C)c(=O)n2C | >77 | 0% | 16µM* | 0% | ? | ?
CO/N=C(/C)CCC(=O)OC[C@@H]1O[C@H](c2ccccc2)C=C[C@@H]1Oc1ccc(OC)cc1 | nt | 1%[11.5 µM] | ? | 1%[11.5 µM] | 5%[11.5 µM] | ?
CCC(=O)Nc1nonc1-c1nc2ccccc2n1Cc1ccccc1 | >77 | -1% | 20µM* | -3% | 62% | ?
C=CCNc1nc(N2CCCC2)nc2ccccc12 | 11* | -1% | ? | 1% | -4% | ?
C#CCCCO/N=C1/[C@H]2O[C@@H]2[C@@H](O)[C@H]2[C@H]1CCn1c(=O)n(C)c(=O)n12 | nt | 2%[11.5 µM] | -5%[11.4 µM] | -2%[11.5 µM] | -10%[11.5 µM] | -5%[11.4 µM]
CCOc1ccc(-c2nnc(-c3snc(-c4ccc(F)cc4)c3N=CN(C)C)o2)cc1 | >77 | -11% | 16µM* | -12% | 11% | ?
CN1CCN(c2ccccc2NC(=O)c2ccc(-c3ccccc3)cc2)CC1 | i | -2% | -25% | -4% | ? | -20%
CCN(CC)S(=O)(=O)c1cccc(-c2nnc(SCC(=O)c3cc(C)n(C)c3C)o2)c1 | >77 | -4% | 16µM* | -1% | -2% | ?
COc1ccc(CCNc2oc(Cc3cccc4ccccc34)nc2C#N)cc1OC | >77 | -7% | 23% | -6% | ? | 20µM*
Nc1nnc(SCC(=O)NCc2ccc3c(c2)OCO3)s1 | >77 | 0% | -6% | 0% | -28% | -8%
OCCNc1nc(N2CCN(Cc3ccccc3)CC2)nc2ccccc12 | 13* | 1% | 23% | 1% | -16% | -16%
Clc1ccccc1-c1nccc(NCCN2CCOCC2)n1 | nt | -2% | 20% | 1% | -25% | 10%
Cc1ccc(C)c(N2C(=O)CC(N3CCN(Cc4ccc5c(c4)OCO5)CC3)C2=O)c1 (stereo not given) | nt | 2% | 10%[11.4 µM] | 1% | -8% | 15%[11.4 µM]
c1ccc2c(c1)CCCC2NC1=NCCC1 (stereo not given) | >77 | -1% | 21% | 0% | -22% | 1%
CSCC[C@@H]1NC(=O)C/C=C\[C@@H](C)COC(=O)[C@@H](C)COC1=O | nt | 0%[11.5 µM] | -1%[11.4 µM] | 2%[11.5 µM] | 2%[11.5 µM] | 3%[11.4 µM]
SMILES | GBA mod | Casp7 inh | HEK293 cAMP cs | Caspase-1 inhib | ERK AVP block | TSHR agonist
O=C(c1cccc(F)c1)N1CCC2(CC1)CCN(c1ccccn1)CC2 | nt | 0% | ? | -3% | -24% | ?
CCOC(=O)c1cnc(-n2nc(C)cc2C)nc1Nc1ccc(N(C)C)cc1 | >77 | -1% | -8% | -1% | ? | -14%
COc1ccccc1CNc1ncnc2ccc(-c3cccc(NS(C)(=O)=O)c3)cc12 | nt | -5% | 16% | -2% | 16µM* | 27%
Cc1occc1C(=O)N1CCN(C(c2ccccc2)c2ccccc2)CC1 | >77 | -1% | 19% | -2% | -26% | 32µM*
CCN1C(=O)[C@H]2[C@H]3[C@H](O)[C@H](O)C/C(=N/OC[C@@H](O)COCc4ccco4)[C@H]3CC[C@@H]2C1=O | nt | -2%[11.5 µM] | 4%[11.4 µM] | 2%[11.5 µM] | 35%[11.5 µM] | -6%[11.4 µM]
Cc1nnc(NC(=O)CSc2cn(CCNC(=O)c3ccccc3)c3ccccc23)s1 | nt | 0% | 11% | -2% | nt | -4%
CC1CCC(C(=O)O)NC1c1ccc(-c2ccco2)cc1 (stereo not given) | nt | -6%[11.5 µM] | 5%[11.4 µM] | -7%[11.5 µM] | 3%[11.5 µM] | 8%[11.4 µM]
Cc1cc2c(c(=O)n1C1CC1)C(c1cccc(Cl)c1)C(C#N)=C(N)O2 (stereo not given) | >77 | -1% | 3.2µM* | -1% | -6% | ?
O=C(COc1ccc2c(c1)CCC2)N1CCc2ccccc21 | >77 | -4% | 25µM* | -2% | -8% | ?
CC(C)(C)n1nnnc1C(c1cccs1)N(Cc1ccccc1)Cc1cccnc1 (stereo not given) | nt | -2% | 16µM* | -1% | -8% | ?
COc1ccc2[nH]c(=O)c(CN(CC3CCCO3)C(=O)Nc3ccc(F)cc3)cc2c1 (stereo not given) | >77 | 0% | 17% | 3% | 13µM* | 22%
O=C(NCc1ccccc1)[C@@H]1C[C@H]1[C@@H](NP(=O)(c1ccccc1)c1ccccc1)c1ccccc1 | nt | -1% | ? | 1% | 6% | ?
CC(C)(C)n1nnnc1C(c1ccncc1)N1CCCCCC1 (stereo not given) | >77 | 2% | 29% | -2% | 19% | 15%
O=C(NC1CCCCCC1)c1cc(S(=O)(=O)N2CCOCC2)ccc1N1CCCCC1 | >77 | -3% | 25µM* | -2% | 8% | ?
COc1ccc(C(=O)c2coc3ccc(O)c(CN(C)C)c23)cc1 | nt | -1% | 32µM* | -3% | nt | ?
COc1cc(C(=O)Nc2nc(-c3cccs3)cs2)cc(OC)c1OC | >77 | -1% | ? | -3% | 3.2µM* | ?
CCCn1cnc2c(c1=O)c1nc3ccccc3nc1n2CCc1ccccc1 | 7* | -3% | ? | -4% | -6% | ?
CCN(CC)S(=O)(=O)c1cccc(-c2nnc(SCCOc3ccc(Cl)cc3)o2)c1 | >77 | -2% | ? | 0% | -3% | ?
CN1CCN(CC(=O)Nc2cccc3ccccc23)CC1 | nt | 1%[11.5 µM] | 18%[11.4 µM] | 0%[11.5 µM] | 14%[11.5 µM] | 2%[11.4 µM]

Screening data (PubChem)
